Sampled rows, rich in hits. Any-hit rate of the full collection: about 5%.
PREPL inh = PREPL enzyme inhibitors, primary screen, biochemical, fluorescence polarization; recombinant PREPL, fluorescence polarization activity-based probe; hit rate 0.68% among 320,000; inhibition, % at 5.96 µM; AID 2751, 2010; in the data active = inhibition above about 43%;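 also: 0% = enzyme with DMSO and 100% = wells lacking enzyme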
AI-2 QS mod = Vibrio harveyi AI-2 quorum sensing modulators, primary screen, JMH597 strain, luminescence/OD600 ratio. Vibrio harveyi JMH597 AI-2 luminescence/OD600 ratio, 9 h; active compounds read low; strain lacks LuxN and CqsS sensors; 0 = neutral-control median. activity change, % at 7.5 µM. hit rate 0.4% among 300,000. AID 2094, 2009; in the data active = activity change below about -75%, passing the limit was not always enough;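 also: luminescence divided by OD600 gain over 9 h not by final OD600 alone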
CHT PAM = CHT positive allosteric modulators, primary screen, cell-based, membrane potential dye, choline EC20 | B-score at 10 µM | CHT-expressing cells; active compounds read high; LV-AA mutant CHT in HEK293 cells | High affinity choline transporter 1 (Homo sapiens), Q9GZV3 | hit rate 0.49% among 310,000;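 active = initial fluorescence not abnormally high and integrated response B-score, plate-corrected, over 3 SD above library mean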
CHT block = inhibitors of human choline transporter CHT | High affinity choline transporter 1 (Homo sapiens), Q9GZV3 | B-score at 10 µM | CHT-expressing cells, membrane potential dye, choline response; active compounds read low | AID 488975, 2010 | hit rate 0.86% among 310,000;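 active = B-score over 3 SD under the library average, and starting fluorescence ratio not unusually high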;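 also: choline stimulus applied at its EC90 after an EC20 pre-addition; B-score computed on integrated fluorescence ratio after choline addition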
ALR inh = inhibitors of human ALR sulfhydryl oxidase, primary screen, biochemical, H2O2 detection, HRP-luminol luminescence, single point | AID 485317, 2010 | inhibition, % (concentration not given with the values) | hit rate 3.8% among 290,000 | purified ALR, DTT oxidation | FAD-linked sulfhydryl oxidase ALR (Homo sapiens), P55789;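 active = mean replicate inhibition above about 79%, with every replicate also reaching it, limit read from the data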
Target sequence (P55789 whole entry, looked up): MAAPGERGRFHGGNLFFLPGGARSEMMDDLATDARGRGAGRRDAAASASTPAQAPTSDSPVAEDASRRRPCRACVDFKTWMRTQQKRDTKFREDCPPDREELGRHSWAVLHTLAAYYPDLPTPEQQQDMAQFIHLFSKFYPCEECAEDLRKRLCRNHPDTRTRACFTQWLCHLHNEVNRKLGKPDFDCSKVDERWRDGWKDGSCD
CHT activ conf = CHT activators, confirmation, cell-based, membrane potential dye, duplicate. CHT-expressing cells, membrane potential dye fluorescence (FDSS); % of choline EC20–EC90 response window; HEK293 expressing CHT LV-AA mutant; choline added at its EC20. activation, % at 10 µM. hit rate 91% among 2,500. AID 504833, 2011. shares compounds with CHT PAM;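 active = primary screen active, with duplicate mean activation above negative control mean plus 3 SD, cut at about 11% in these data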
HEK293 MP dye = membrane potential response in parental HEK293 cells, counter-screen for CHT activator project, cell-based, membrane potential dye; shares compounds with CHT PAM; membrane potential dye fluorescence (FDSS); measured after EC20 choline addition; ratio readout change at 10 µM, hits read low; hit rate 62% among 2,500;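 active = duplicate-averaged ratio beyond 3 SD from buffer wells, up or down, though filed actives are nearly all decreases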
* = called active by the depositor.

Screening Cc1ccc(NC(=O)COC(=O)CNC(=O)c2ccco2)cc1 returned PREPL inh -10, AI-2 QS mod 23, CHT PAM inactive, CHT block inactive and ALR inh 29.
CN1CCCN(Cc2nc(-c3ccc(Cl)cc3)no2)CC1 was read as PREPL inh -1, AI-2 QS mod -11, CHT PAM inactive, CHT block inactive and ALR inh -3.
Clc1ccc(C[n+]2cc(-c3ccccc3)n3c2CCC3)cc1Cl was read as PREPL inh 23, AI-2 QS mod 8, CHT PAM 7.8*, CHT block inactive, ALR inh -1, CHT activ conf 18* and HEK293 MP dye -27*.
For Nc1nonc1C(=O)N/N=C/c1cc2c(cc1[N+](=O)[O-])OCO2 the results were PREPL inh -4, AI-2 QS mod 20, CHT PAM inactive, CHT block inactive and ALR inh -16.
For Cc1ccc(NC(=O)C2CCCN2C(=O)OCc2ccccc2)c(C)c1 (stereo unspecified) the results were PREPL inh -2, AI-2 QS mod 0, CHT PAM inactive, CHT block inactive and ALR inh -6.
`COc1cc(/C=C(\NC(C)=O)C(=O)NC(C)(C)C)ccc1OC(C)=O` gave PREPL inh -3, AI-2 QS mod 32, CHT PAM inactive, CHT block inactive and ALR inh 47.
Cc1nnc(SCc2c(Cl)cccc2[N+](=O)[O-])s1 was read as PREPL inh 8, AI-2 QS mod 18, CHT PAM inactive and CHT block inactive.
`CCCC(C)NC(=O)COC(=O)c1cc(Br)c(Br)s1` (stereo unspecified) gave PREPL inh 10, AI-2 QS mod 14, CHT PAM inactive, CHT block inactive and ALR inh -3.
CSc1cccc(CN2CCN(Cc3ccc(F)c(F)c3)C(CCO)C2)c1 (stereo unspecified) was read as PREPL inh 26, AI-2 QS mod 2, CHT PAM inactive, CHT block inactive and ALR inh 7.
`CC1(C)CC2CC(C)(CN2/C=N/c2sc3c(c2C#N)CC(C)(C)NC3(C)C)C1` (stereo unspecified) gave PREPL inh -11, AI-2 QS mod -11, CHT PAM 8*, CHT block inactive, ALR inh -5, CHT activ conf 35* and HEK293 MP dye inactive.
CCCCCc1cc(=O)oc2c(C(CCN3CCCCC3)c3ccc(OC)cc3)c(OC)cc(OC)c12 (stereo unspecified) was read as PREPL inh 16, AI-2 QS mod 10, CHT PAM inactive and CHT block inactive.
Screening CCc1ccc(-n2cc(-c3ccc(F)cc3)[n+]3c2SCCC3)cc1 returned PREPL inh 24, AI-2 QS mod 7, CHT PAM 14*, CHT block inactive, ALR inh -8, CHT activ conf 82* and HEK293 MP dye inactive.
`CN=c1scc(-c2ccc(Br)cc2)n1C` gave PREPL inh 7, AI-2 QS mod 9, CHT PAM inactive, CHT block inactive, ALR inh 26, CHT activ conf 35* and HEK293 MP dye -44*.
For CCCCN(CC)CCNC(=O)CN(C)S(=O)(=O)c1ccc2c(c1)c(=O)n(C)c(=O)n2C the results were PREPL inh 18, AI-2 QS mod 14, CHT PAM inactive, CHT block inactive, ALR inh -1, CHT activ conf 32* and HEK293 MP dye -34*.

Screening data (PubChem BioAssay)
